Data taken from PubChem BioAssay (Tox21).
Several values for one entry are separate records, joined by “and”; a condition that tells them apart may be missing. Equal values may be shown once. Results filed as inconclusive are left out. The source holds several records for some structures; these can differ, active in one and inactive in another. Activity calls are given as the source filed them. Unless noted, calls follow the shape of the dose curve; as a rule, active = well fitted curve in the direction sought with a large enough effect in the repeat runs; inconclusive = weak or mixed curves; inactive = no such curve, though single readings can be large; an effect the other way counts as inactive or inconclusive.

Columns and labels:
[1] = qHTS assay to identify small molecule antagonists of the glucocorticoid receptor (GR) signaling pathway - cell viability counter screen (AID 720693); also: nearly all actives have a fitted effect of over 55% in size
[2] = qHTS assay for identifying genotoxic compounds that show differential cytotoxicity against isogenic chicken DT40 cell lines with known DNA damage response pathways - wild type cell line (AID 743012); also: nearly all actives have a fitted effect of over 60% in size; also: potency is read from the fitted curve at half-maximal effect
Method in brief: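 Luminescent ATP viability signal (CellTiter-Glo, 30 min RT) recorded after wild type DT40 cells were incubated with compounds for 40 h at 37 C/5% CO2.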

[3] = qHTS assay for identifying genotoxic compounds that show differential cytotoxicity against isogenic chicken DT40 cell lines with known DNA damage response pathways - Rev3 mutant cell line (AID 743014); also: nearly all actives have a fitted effect of over 55% in size; also: potency is read from the fitted curve at half-maximal effect
[4] = qHTS assay for identifying genotoxic compounds that show differential cytotoxicity against isogenic chicken DT40 cell lines with known DNA damage response pathways - Rad54/Ku70 mutant cell line (AID 743015); also: nearly all actives have a fitted effect of over 60% in size; also: potency is read from the fitted curve at half-maximal effect
[5] = qHTS assay to identify small molecule antagonists of the androgen receptor (AR) signaling pathway - cell viability counter screen (AID 743033; also: nearly all actives have a fitted effect of over 45% in size; also: potency is read from the fitted curve at half-maximal effect)
[6] = biological target: Androgen receptor (Homo sapiens) (UniProt P10275); test: qHTS assay to identify small molecule antagonists of the androgen receptor (AR) signaling pathway (AID 743035; active = well fitted inhibition curve with a large enough effect in the signal ratio in the repeat runs, not every such curve was filed as active; the % refers to the signal ratio)
Method in brief: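 Quantitative HTS of the Tox21 10K library used HEK293 AR-UAS-bla cells stimulated with R1881 alongside compound for 16 h at 37C, followed by beta-lactamase FRET detection (LiveBLAzer B/G, 2 h, RT).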

[7] = biological target: Androgen receptor (Homo sapiens) (UniProt P10275); test: qHTS assay to identify small molecule agonists of the androgen receptor (AR) signaling pathway (AID 743036; active = well fitted activation curve with a large enough effect in the signal ratio in the repeat runs, with a control signal flat, not every such curve was filed as active; the % refers to the signal ratio)
Method in brief: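 Screening used 2,000 AR-bla HEK293 cells per well, treated 16 h at 37C with test compounds in DMSO alongside positive and DMSO-only controls; beta-lactamase activity was then read by LiveBLAzer B/G FRET fluorescence after 2 h at room temperature.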

[8] = qHTS assay to identify small molecule antagonists of the androgen receptor (AR) signaling pathway using the MDA cell line - cell viability counter screen (AID 743041; also: nearly all actives have a fitted effect of over 45% in size; also: potency is read from the fitted curve at half-maximal effect)
Method in brief: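 Compound exposure lasted 16 h at 37C in MDA-kb2 AR-luc cells stimulated with R1881. Protease-based CellTiter-Fluor reagent was applied for the final 30 min and fluorescence measured.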

[9] = biological target: Androgen receptor (Homo sapiens) (UniProt P10275); test: qHTS assay to identify small molecule agonists of the androgen receptor (AR) signaling pathway using the MDA cell line (AID 743040; also: nearly all actives have a fitted effect of over 20% in size)
Method in brief: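 Testing was done with the MDA-kb2 AR-luc line, a human breast carcinoma stably transfected with MMTV-luciferase containing AR and GR response elements. Cells were exposed 16 h at 37C before ONE-Glo luminescence detection.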

[10] = biological target: Androgen receptor (Homo sapiens) (UniProt P10275); test: qHTS assay to identify small molecule antagonists of the androgen receptor (AR) signaling pathway using the MDA cell line (AID 743042; also: nearly all actives have a fitted effect of over 55% in size; also: potency is read from the fitted curve at half-maximal effect)
Method in brief: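 MDA-kb2 breast carcinoma cells carrying MMTV-luciferase (AR/GR responsive) were co-treated with compounds and the agonist R1881 for 16 h at 37C. Inhibition read as ONE-Glo luminescence; CellTiter-Fluor fluorescence measured in parallel for cytotoxicity.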

Measured: Potency

Sequence of Androgen receptor (Homo sapiens) (P10275 whole entry, looked up): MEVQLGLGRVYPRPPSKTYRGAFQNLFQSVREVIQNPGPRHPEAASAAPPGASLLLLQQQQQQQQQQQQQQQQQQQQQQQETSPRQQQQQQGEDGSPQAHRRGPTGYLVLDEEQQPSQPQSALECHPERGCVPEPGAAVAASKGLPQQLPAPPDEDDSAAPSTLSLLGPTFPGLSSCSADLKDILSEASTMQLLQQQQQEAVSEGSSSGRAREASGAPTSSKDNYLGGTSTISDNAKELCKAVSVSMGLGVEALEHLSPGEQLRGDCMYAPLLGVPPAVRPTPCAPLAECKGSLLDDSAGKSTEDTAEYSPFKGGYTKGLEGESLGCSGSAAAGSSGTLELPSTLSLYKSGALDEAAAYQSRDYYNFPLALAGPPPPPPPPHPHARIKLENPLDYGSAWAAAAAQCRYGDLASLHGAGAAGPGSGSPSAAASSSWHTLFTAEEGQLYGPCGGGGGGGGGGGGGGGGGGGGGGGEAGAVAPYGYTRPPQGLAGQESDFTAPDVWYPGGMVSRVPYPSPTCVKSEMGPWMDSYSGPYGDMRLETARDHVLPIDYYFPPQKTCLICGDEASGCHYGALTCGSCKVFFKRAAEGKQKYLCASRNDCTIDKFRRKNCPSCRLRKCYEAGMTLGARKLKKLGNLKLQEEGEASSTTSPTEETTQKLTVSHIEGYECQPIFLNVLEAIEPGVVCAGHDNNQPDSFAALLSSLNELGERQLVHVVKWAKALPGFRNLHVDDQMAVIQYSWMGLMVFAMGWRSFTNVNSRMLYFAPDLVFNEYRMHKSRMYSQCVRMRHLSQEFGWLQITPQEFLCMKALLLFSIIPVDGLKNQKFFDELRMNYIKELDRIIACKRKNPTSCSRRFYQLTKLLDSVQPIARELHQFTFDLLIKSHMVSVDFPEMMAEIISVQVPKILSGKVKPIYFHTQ

CCCCN(N=O)C(=N)N[N+](=O)[O-]
active: [2] 17.6 µM | [3] 1.57 µM | [4] 2.79 µM
not listed: [9] | [10]
inactive: all other assays above

CN1C(=O)NC(=O)C(C)(C2=CCCCC2)C1=O (stereo unspecified)
inactive: [1] | [2] | [3] | [4] | [5] | [8]

CCn1cc[n+](C)c1
inactive: [1] | [2] | [3] | [4] | [5] | [8]

Cc1ccc(-c2c(Cl)nc(C#N)n2S(=O)(=O)N(C)C)cc1
inactive: [1] | [9]
active: [2] 61.1 µM | [3] 61.1 µM | [4] 61.1 µM | [5] 43.6 µM | [10] 54.4 µM

Clc1ccc(C(OCCN2CCCCC2)c2ccccc2)cc1 (stereo unspecified)
inactive: [1]
active: [2] 3.59 µM | [3] 11.4 µM | [4] 10.1 µM

CNC(C)Cc1ccccc1OC (stereo unspecified)
inactive: [1] | [2] | [3] | [4] | [5] | [8]

c1ccc(CN2CCNCC2)cc1
inactive: [1] | [2] | [3] | [4] | [5] | [8]

CN(N=O)c1ccc([N+](=O)[O-])cc1
inactive: [1] | [2] | [3] | [4] | [5] | [8]

COC(=O)c1cncn1C(C)c1ccccc1 (stereo unspecified)
inactive: [1] | [2] | [3] | [4] | [5] | [8]

CCCCOC(=O)c1ccccc1C(=O)OCc1ccccc1
inactive: [1] | [3] | [5] | [8]
active: [4] 51.4 µM
inactive and 48.6 µM (active): [2]

Cc1ccc(N)cc1C
inactive: [1] | [2] | [3] | [4] | [5] | [8]

O=S(=O)(O)C(F)(F)C(F)(F)C(F)(F)C(F)(F)F
inactive: [1]

S=C=NCc1ccccc1
not listed: [6]
inactive: all other assays above

O=[N+]([O-])C(Br)(CO)CO
active: [2] 8.41 µM and 6.11 µM | [3] 18.8 µM and 7.7 µM | [4] 26.6 µM and 12.2 µM
not listed: [6] | [9]
inactive: all other assays above

C(=NC1CCCCC1)=NC1CCCCC1
inactive and 15.4 µM (active): [2]
inactive and 3.06 µM (active): [4]
inactive and 21.7 µM (active): [3]
inactive: [1] | [5] | [8]

COC(=O)C(Br)CBr (stereo unspecified)
inactive: [1] | [2] | [3] | [4] | [5] | [8]

O=C(C(Cl)(Cl)Cl)C(Cl)(Cl)Cl
not listed: [9]
inactive: all other assays above

BrCC(Br)C1CCC(Br)C(Br)C1 (stereo unspecified)
not listed: [9]
inactive: all other assays above

O=C(Nc1ccccc1)Nc1cnns1
inactive: [1]
active: [2] 54.4 µM | [3] 54.4 µM | [4] 30.6 µM

CCOP(=O)(OCC)SCCSCC
inactive: [1] | [2] | [3] | [4] | [5] | [8]

COc1cc(CC(C)N)cc2c1OCO2 (stereo unspecified)
inactive: [1] | [2] | [3] | [4] | [5] | [8]

O=[N+]([O-])c1cc(C(F)(F)F)cc([N+](=O)[O-])c1Cl
inactive: [1] | [2] | [3] | [4] | [5]
active: [8] 43.5 µM

C=CC(=O)OCC(C)C
inactive: [1] | [2] | [3] | [4] | [5] | [8]

CN1C[C@H](CNC(=O)OCc2ccccc2)C[C@@H]2c3cccc4c3c(cn4C)C[C@H]21
active: [2] 5.96 µM | [3] 8.41 µM | [4] 8.41 µM
inactive: [1]

CC1CC(CC2CCC(N)C(C)C2)CCC1N (stereo unspecified)
active: [2] 7.82 µM | [3] 2.47 µM | [4] 9.85 µM | [8] 31.1 µM
not listed: [6]
inactive: all other assays above

CCCCCCCCOC(=O)c1ccc(C(=O)OCCCCCCCC)c(C(=O)OCCCCCCCC)c1
inactive: [1] | [2] | [3] | [4] | [5] | [8]

O=C(O)C(F)(F)C(F)(F)C(F)(F)C(F)(F)C(F)(F)C(F)(F)C(F)(F)C(F)(F)C(F)(F)C(F)(F)F
inactive: [1] | [2] | [3] | [4] | [5] | [8]

Cl/C=C\C[N+]12CN3CN(CN(C3)C1)C2
active: [2] 48.6 µM | [3] 30.6 µM | [4] 43.3 µM
not listed: [6] | [9]
inactive: all other assays above

[O-][Cl+]O
inactive: [1] | [2] | [3] | [4] | [5] | [8]

Brc1ccccc1
not listed: [9]
inactive: all other assays above

C=CCOC(C)=O
not listed: [9]
inactive: all other assays above

O=NN1CCCCCC1
not listed: [9]
inactive: all other assays above

CCOC(=O)CBr
inactive: [1] | [2] | [3] | [4] | [5] | [8]

CCCCCCCCCCOC(=O)c1ccccc1C(=O)OCCCCCCCCCC
not listed: [6] | [9] | [10]
inactive: all other assays above

O=[Se]=O
inactive: [1] | [5]
active: [2] 0.541 µM | [3] 0.341 µM | [4] 0.242 µM | [8] 19.2 µM

O=C(O)C(F)(F)C(F)(F)C(F)(F)C(F)(F)C(F)(F)C(F)(F)C(F)(F)C(F)(F)C(F)(F)F
inactive: [1] | [2] | [3] | [4] | [5] | [8]

Clc1cccc2ccccc12
inactive: [1] | [2] | [3] | [4] | [5] | [8]

N#Cc1ccc(Cl)cc1
inactive: [1] | [2] | [3] | [4] | [5] | [8]

COc1nn(C(=O)NS(=O)(=O)c2ccccc2OC(F)(F)F)c(=O)n1C
inactive: [1] | [2] | [3] | [4] | [5] | [8]

Cl/C=C\Cl
inactive: [1] | [2] | [3] | [4] | [5] | [8]

CC(=O)C(C)(C)C
inactive: [1] | [5] | [8]
active: [2] 45 µM | [3] 3.18 µM | [4] 4.01 µM

O=C(CBr)OCc1ccccc1
inactive: [1] | [2] | [3] | [4] | [5] | [8]

[CH3][Sn]([CH3])([Cl])[Cl]
inactive: [1] | [5] | [8]
active: [2] 54.5 µM | [3] 62.1 µM and 27.3 µM | [4] 48.6 µM

O=C(O)CC(Cl)C(=O)O (stereo unspecified)
inactive: [1] | [2] | [3] | [4] | [5] | [8]

CCOP(=S)(OCC)SCSCC
inactive: [1] | [5] | [8]
active: [2] 54.5 µM | [3] 27.3 µM | [4] 48.6 µM

ClCc1ccccc1
inactive: [1] | [2] | [3] | [4] | [5] | [8]

O=[N+]([O-])c1ccccc1CCl
inactive: [1] | [2] | [3] | [4] | [5] | [8]

CCC(Cl)CCl (stereo unspecified)
inactive: [1] | [2] | [3] | [4] | [5] | [8]

CCCCN=C=O
inactive: [1] | [2] | [3] | [4] | [5] | [8]

COc1c(C(C)(C)C)cc([N+](=O)[O-])c(C)c1[N+](=O)[O-]
inactive: [1] | [2] | [3] | [4] | [5] | [8]

COC(=O)C(C)N(C(=O)Cc1ccccc1)c1c(C)cccc1C (stereo unspecified)
active: [2] 8.63 µM | [3] 9.69 µM | [4] 15.4 µM
inactive: [1] | [5] | [8]

CC/C(=N\OC/C=C/Cl)C1=C(O)CC(C2CCOCC2)CC1=O (stereo unspecified)
inactive: [1] | [2] | [3] | [4] | [5] | [8]

CCOP(=O)(OCC)Oc1ccc([N+](=O)[O-])cc1
inactive: [1] | [2] | [3] | [4] | [5] | [8]

O=S(=O)(Cl)c1ccccc1
inactive: [1] | [2] | [3] | [4] | [5] | [8]

CC(=O)CCC(C)=O
inactive: [1] | [2] | [3] | [4] | [5] | [8]

O=C(N[C@H](c1ccccc1)[C@@H]1CN2CCC1CC2)c1c(Cl)ccc(C(F)(F)F)c1Cl
inactive: [1] | [5] | [8]
active: [2] 22 µM | [3] 39.2 µM | [4] 24.7 µM

CCCN(CCCl)c1c([N+](=O)[O-])cc(C(F)(F)F)cc1[N+](=O)[O-]
inactive: [1] | [2] | [3] | [4] | [5] | [8]

Nc1nc(N)nc(N)n1
inactive: [1] | [2] | [3] | [4] | [5] | [8]
